BAZ2B inh: blocks human BAZ2B; Q9UIF8; AlphaScreen BAZ2B-H3K14Ac peptide displacement; Potency, µM (doses to about 114 µM), inactives show at the highest dose activity change, negative = inhibition, usual class: inhibitors; 360,000 compounds, 4.4% hits; AID 504333; also: % is scaled to controls: 0 for no effect and ±100 for the full control effect; nearly all actives have a fitted effect of over 60% in size
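BAZ2B 50 nM plus b-H3(5-23)K14Ac 50 nM, PBS pH 7.4/0.01% Tween-20, 30 min RT; compound added (max 110 uM), 30 min RT; streptavidin donor/Ni-chelate acceptor beads 10 ug/mL final, 20 min dark; AlphaScreen read.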
G9a block: G9a (human) methyltransferase inhibition | Potency, µM (titrated, usually from 102 µM), for the others: top-dose activity, negative = inhibition, usual class: inhibitors | G9a H3K9 monomethylation, AlphaScreen, 2 h | 350,000 compounds, 8.8% hits; also: % is scaled to controls: 0 for no effect and ±100 for the full control effect; nearly all actives have a fitted effect of over 75% in size
Target sequence (Q96KQ7 913-1193 limits assumed): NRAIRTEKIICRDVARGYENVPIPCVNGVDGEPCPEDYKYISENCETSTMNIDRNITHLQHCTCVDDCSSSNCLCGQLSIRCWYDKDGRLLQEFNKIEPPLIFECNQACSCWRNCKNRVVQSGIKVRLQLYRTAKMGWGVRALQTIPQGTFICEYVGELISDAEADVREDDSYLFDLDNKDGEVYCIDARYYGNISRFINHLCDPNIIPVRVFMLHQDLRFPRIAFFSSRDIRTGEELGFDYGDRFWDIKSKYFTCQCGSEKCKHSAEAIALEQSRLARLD
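AlphaScreen read-out: biotin-H3K9 peptide (500 nM) methylation by 20 nM enzyme with 20 uM SAM, 2 h at room temperature after 15 min compound preincubation; anti-monomethyl H3K9 antibody plus donor/acceptor beads, 10 min dark.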
JMJD2A Tudor inh: inhibitors of human JMJD2A Tudor domain; AlphaScreen JMJD2A-Tudor / H3K4me3 peptide binding; Potency, µM (doses to about 114 µM), inactives show at the highest dose activity change, negative = inhibition, usual class: inhibitors; 390,000 compounds, 4.4% hits; also: % is scaled to controls: 0 for no effect and ±100 for the full control effect; nearly all actives have a fitted effect of over 50% in size
VDR inhibitor: vitamin D3 receptor (human) inhibition; Potency, µM, inactives show max response, negative = inhibition, most hits filed as inhibitors; AID 504847; VDR-SRC2-3 peptide fluorescence polarization, 2 h; 400,000 compounds, 0.93% hits; also: % is scaled to controls: 0 for no effect and ±100 for the full control effect
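Measured by FP: displacement of SRC2-3 coactivator peptide from VDR by library compounds, following a two-hour ambient incubation.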
PLK1 PBD inh: blocks phosphopeptide binding to human PLK1 polo-box domain; P53350; Plk1 PBD binding of FITC phosphopeptide, fluorescence polarization; Potency, µM, without a hit: max response, negative = inhibition, actives largely listed as inhibitors; 360,000 compounds, 2.8% hits; AID 720504; also: series mostly up to about 57 µM; % is scaled to controls: 0 for no effect and ±100 for the full control effect; nearly all actives have a fitted effect of over 65% in size
HP1b binding inh: HP1-beta chromodomain-methylated histone interaction inhibition; P83916; AlphaScreen HP1-beta / biotin-H3K9me3 peptide binding; Potency, µM (highest dose often 114 µM), inactives show top-dose activity change, negative = inhibition, hits mostly inhibitors; 390,000 compounds, 0.56% hits; AID 540317; also: nearly all actives have a fitted effect of over 70% in size
Target sequence (P83916 whole entry, looked up): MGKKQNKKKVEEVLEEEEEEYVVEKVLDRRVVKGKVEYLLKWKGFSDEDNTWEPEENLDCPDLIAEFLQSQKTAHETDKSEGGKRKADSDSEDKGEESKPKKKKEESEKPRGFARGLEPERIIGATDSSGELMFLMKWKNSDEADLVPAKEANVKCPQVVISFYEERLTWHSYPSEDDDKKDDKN
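AlphaScreen: HP1-beta (50 nM) preformed 30 min with biotin-H3(1-18)K9me3 peptide (50 nM) in PBS pH 7.4, 0.01% Tween-20. Compound added for 30 min at RT, then streptavidin donor/nickel chelate acceptor beads (10 ug/mL) for 30 min.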
* = called active by the depositor; u = inconclusive; x = not tested or not shown; [ ] = dose if it differs, or a comment. This is a sample that favours compounds with a hit; in the whole collection about 11% have one here. Calls follow the shape of the dose curve; as a rule, active = well fitted curve in the direction sought with a large enough effect; inconclusive = small, poorly fitted or top-dose-only effect, or another doubt; inactive = no such curve, though single readings can be large; an effect the other way counts as inactive or inconclusive. Potency is read from the fitted curve at half-maximal effect.

SMILES	BAZ2B inh	G9a block	JMJD2A Tudor inh	VDR inhibitor	PLK1 PBD inh	HP1b binding inh
Clc1ccccc1C1=Nn2c(nnc2-c2ccncc2)SC1	-2%	u	2%	6%	3%	45%
O=C(NNc1nc(-c2ccc(F)cc2)cs1)c1ccccc1	-17%	22µM*	-19%	-9%	u	u
O=C(CCc1nnc2ccc(N3CCC4(CC3)OCCO4)nn12)NCc1ccccc1Cl	-7%[57.1 µM]	7%	7%	3%	-3%	29%
Cc1ccc(S(=O)(=O)Nc2cc(=O)[nH]c(SCc3ccccc3Cl)n2)cc1	-36%	-14%[59 µM]	56µM*	-5%	-9%	5%
CC(=O)n1c2ccccc2c2nc3ccccc3nc21	37%	33%[0.501 µM]	0%	-13%	-3%	35%
COC(=O)COc1ccc(-c2nccc(-c3ccc(Br)cc3)n2)cc1	4%	6%	16µM*	28µM*	9.5µM*	10%
CCC(=O)NC(NC(=S)Nc1ccc(S(N)(=O)=O)cc1)C(Cl)(Cl)Cl (stereo unspecified)	-7%	8.9µM*	-9%	4%	-9%	5%
CC(C)C(NS(=O)(=O)c1ccc2c(c1)Cc1cc(S(=O)(=O)NC(C(=O)O)C(C)C)ccc1-2)C(=O)O (stereo unspecified)	-5%	u	u	-15%	-17%	35%
CCCN(CCC)S(=O)(=O)c1ccc(C(=O)N2CCOCC2)cc1	6%	-8%[12.7 µM]	-4%	9%	1%	25%
C#Cc1nc(Nc2cccc(Cl)c2)nc(NC2CCCC2)n1	x	x	-23%	x	x	x
O=C(C1=C(O)C(=O)N(CCN2CCOCC2)C1c1ccc([N+](=O)[O-])cc1)c1cccs1 (stereo unspecified)	-7%	u	45µM*	u	-10%	23%
O=C(N/N=C/c1cc(Cl)cc([N+](=O)[O-])c1O)c1ccc2c(c1)OCO2	35µM*	u	79µM*	-23%	-14%	-4%
O=C(CSc1nnc(-c2ccncc2)n1-c1ccccc1)N1CCN(c2ccc(Cl)cc2)CC1	3%	28µM*	-8%	-14%	1%	-3%
CCOC(=O)C1=CCN(S(=O)(=O)c2ccc(C)cc2)C1c1ccc(CC)cc1 (stereo unspecified)	x	x	x	x	-12%	x
CS(=O)(=O)c1ccc(Cl)c(NC(=O)c2cccc(-n3cnnn3)c2)c1	-2%	u	-2%	8%	-5%	48%
O=C(Cc1nc2ccccc2[nH]1)c1ccc([N+](=O)[O-])cc1	-27%	45µM*	-27%	u	-10%	18%
O=S(=O)(c1ccccc1)N1CCN(Cc2cccc(Br)c2)CC1	x	x	28µM*	-24%	2%	u
Cc1occc1C(=O)NCc1ccc(C(=O)O)o1	-1%	4%[12.7 µM]	-3%	-7%	-4%	30%
COc1ccc(N2CCN(c3cc(C)nc4ccc(OC)cc34)CC2)cc1	32µM*	50µM*	45µM*	-7%	-7%	u
CC(C)C[C@H]1CN([C@@H](Cc2ccc(O)cc2)CN2CCC[C@H]2CN2C(=O)C(=O)NC[C@@H]2Cc2ccc(O)cc2)C(=O)C(=O)N1CCc1ccccc1	x	x	x	x	2%	x
COc1ccc(OCc2nn3c(-c4ccco4)nnc3s2)cc1	-37%	u	-25%	2%	-11%	6%
Cc1[nH]c2ccc(C(=O)N3CCN(c4ccccc4F)CC3)cc2c1C	u	u	89µM*	-12%	x	u
CCCN(Cc1cccs1)C(=O)Nc1ccc(Br)cc1F	-4%	-10%[59 µM]	-10%	-6%	x	23%
Cc1ccc(S(=O)(=O)n2cnc3ccccc32)cc1[N+](=O)[O-]	2%	-7%[2.33 µM]	-1%	-3%	3%	17%
Cc1cc2[nH]ncc2cc1NC(N)=S	-1%	11%	-4%	11%	0%	44%
SMILES	BAZ2B inh	G9a block	JMJD2A Tudor inh	VDR inhibitor	PLK1 PBD inh	HP1b binding inh
CCCc1nnc(NC(=O)C2CCN(C(=O)c3ccco3)CC2)s1	-2%	-11%	-2%	-19%	0%	-2%
Cc1ccccc1C(=O)NNC(=S)NC(=O)c1ccccc1	11%	4µM*	-27%	1%	-12%	-7%
N/C(Cc1ccc([N+](=O)[O-])cc1)=N\OC(=O)c1cccc(Br)c1	-10%	-2%[59 µM]	-11%	-9%	u	15%
CCCOc1ccc(C2Nc3cccc4cccc(c34)N2)cc1	u	40µM*	40µM*	-11%	-6%	u
C/C(=N\NS(=O)(=O)c1ccc(Br)cc1)c1ccncc1	-2%	0%	-11%	u	5.3µM*	22%
CCC(NC(=O)Nc1cc(Cl)ccc1OC)c1c(-n2cccc2)sc2c1CCN(C)C2 (stereo unspecified)	u	16µM*	u	16%	x	u
COc1cccc(Cn2c(=O)c(-c3cccc(Cl)c3)nc3cncnc32)c1	x	0%[12.7 µM]	x	-6%	x	x
CCc1cccc(NC(=O)C2CCCN2S(=O)(=O)c2ccc3nc(-c4ccccc4)[nH]c3c2)c1 (stereo unspecified)	-29%	-31%[59 µM]	-15%	2%	x	27%
O=C(NCc1cccs1)c1ccc2nc([C@@H]3O[C@H](CO)[C@H](O)[C@H](O)[C@H]3O)[nH]c2c1	x	x	x	x	-4%	x
CCc1c(C(C)S(=O)(=O)c2ccccc2)[nH]c(=O)n1CC (stereo unspecified)	-13%	3.5µM*	u	-24%	15µM*	-32%
Cc1ccc2nc(-c3ccccc3)c(CC(=O)O)c(C(=O)O)c2c1	u	45µM*	-9%	u	-2%	21%
COC(=O)/C=C1/SC(=NC(=O)c2ccc(F)cc2)NC1=O	-13%	u	-12%	-9%	-20%	15%
O=[N+]([O-])c1cccc(C2Nc3cccc4cccc(c34)N2)c1	35µM*	16µM*	50µM*	-8%	-22%	u
Clc1cc(Br)ccc1OCCCNCc1ccccc1	u	7.1µM*	2.8µM*	-25%	-4%	u
Cc1ccc(S(=O)(=O)N/N=C/c2ccc(OCC(=O)NC(C)C)cc2)cc1	x	x	-4%	-3%	-17%	21%
Cc1cc(C)cc(C(=O)NC(CC(N)=O)c2ccc(NCC3CC3)c([N+](=O)[O-])c2)c1 (stereo unspecified)	5%[57.1 µM]	79µM*	-12%	2%	4%	33%
COc1ccc(C(=O)NC(=S)N2CCNC(=O)C2)cc1Br	u	x	35µM*	-15%	u	-16%
c1ccc2c(c1)OCC(c1nnc3sc(-c4cnccn4)nn13)O2 (stereo unspecified)	5%	7.9µM*	-26%	u	28µM*	-25%
O=C1NC(=Nc2ccccc2Cl)S/C1=C\c1cc([N+](=O)[O-])ccc1O	u	35µM*	u	u	-21%	16%
COCCCNCc1cc(C)n(-c2cc(S(=O)(=O)N3CCOCC3)ccc2N2CCCC2)c1C	x	x	79µM*	-25%	-14%	u
COc1ccc(OCCn2cc(C(=O)c3ccco3)c3ccccc32)cc1	-24%	-37%[59 µM]	-29%	11%	x	24%
Cc1ccc(O)c(CNc2ccc(S(=O)(=O)Nc3nccs3)cc2)c1	u	u	-23%	0%	u	-6%
O=C(c1ccccc1)N(CCCl)C(=O)N(CCCl)C(=O)c1ccccc1	x	x	x	x	-7%	x
Cc1noc(C)c1C(=O)OCC(=O)Nc1ccc(S(N)(=O)=O)cc1	6%	5%[12.7 µM]	9%	10%	4%	22%
